# PubChem BioAssay AID1159580 (chemical genetic matrix, 2015)
# Values joined by “and” are separate entries in the source; they are usually repeats but may differ in a detail not shown here. Equal entries are not always repeated. Screen size: about 5,500 compounds; about 2,000 (36%) were called active. Roughly 18% stayed inconclusive and do not appear here. The list shows a part of the results. A number with no mark means an inactive call. Rule as the data show it: active = normalized growth mostly below about 0.91 (no sharp cut-off); inconclusive = no clear call, values can overlap the other calls; inactive = mostly above about 0.92.
# Assay: chemical genetic growth profiling, strain panel (AID 1159580);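 also: tested at 20 µM; growth read once vehicle control cultures reached saturation at 30 °C; 1 = growth at the plate median or of vehicle wells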
# Settings: S. cerevisiae deletion strains, growth OD
smiles,measurement,setting,value
C[C@@H]1CC[C@H]2[C@@H](C)C(O)O[C@@H]3O[C@@]4(C)CC[C@@H]1[C@]32OO4 (some centres not stated),normalized growth,"locus YAL013W, strain DEP1, stronger effect = lower value",0.528 (active)
same,normalized growth,"locus YAL021C, strain ccr4, stronger effect = lower value",0.507 (active)
same,normalized growth,"locus YAL026C, strain drs2, stronger effect = lower value",0.358 (active)
same,normalized growth,"locus YAL030W, strain snc1, stronger effect = lower value",0.319 (active)
same,normalized growth,"locus YBL061C, strain skt5, stronger effect = lower value",0.337 (active)
same,normalized growth,"locus YBR009C, strain hhf1, stronger effect = lower value",0.215 (active)
same,normalized growth,"locus YBR021W, strain FUR4, stronger effect = lower value",0.857
same,normalized growth,"locus YBR023C, strain chs3, stronger effect = lower value",0.331 (active)
same,normalized growth,"locus YBR171W, strain sec66, stronger effect = lower value",0.608 (active)
same,normalized growth,"locus YBR229C, strain ROT2, stronger effect = lower value",0.7 (active)
same,normalized growth,"locus YBR231C, strain swc5, stronger effect = lower value",0.253 (active)
same,normalized growth,"locus YBR279W, strain paf1, stronger effect = lower value",0.276 (active)
same,normalized growth,"locus YCL011C, strain gbp2, stronger effect = lower value",0.231 (active)
same,normalized growth,"locus YCL016C, strain dcc1, stronger effect = lower value",0.275 (active)
same,normalized growth,"locus YCL029C, strain bik1, stronger effect = lower value",0.325 (active)
same,normalized growth,"locus YCL061C, strain MRC1, stronger effect = lower value",0.312 (active)
same,normalized growth,"locus YCL069W, strain vba3, stronger effect = lower value",0.315 (active)
same,normalized growth,"locus YCR088W, strain abp1, stronger effect = lower value",0.321 (active)
same,normalized growth,"locus YDL005C, strain med2, stronger effect = lower value",0.448 (active)
same,normalized growth,"locus YDL035C, strain GPR1, stronger effect = lower value",0.295 (active)
same,normalized growth,"locus YDL040C, strain nat1, stronger effect = lower value",0.408 (active)
same,normalized growth,"locus YDL074C, strain BRE1, stronger effect = lower value",0.556 (active)
same,normalized growth,"locus YDL101C, strain DUN1, stronger effect = lower value",0.325 (active)
same,normalized growth,"locus YDL134C, strain PPH21, stronger effect = lower value",0.314 (active)
same,normalized growth,"locus YDL185W, strain tfp1, stronger effect = lower value",0.139 (active)
same,normalized growth,"locus YDL192W, strain arf1, stronger effect = lower value",0.547 (active)
same,normalized growth,"locus YDR001C, strain nth1, stronger effect = lower value",0.377 (active)
same,normalized growth,"locus YDR069C, strain doa4, stronger effect = lower value",0.386 (active)
same,normalized growth,"locus YDR101C, strain arx1, stronger effect = lower value",0.459 (active)
same,normalized growth,"locus YDR137W, strain rgp1, stronger effect = lower value",0.348 (active)
same,normalized growth,"locus YDR150W, strain NUM1, stronger effect = lower value",0.262 (active)
same,normalized growth,"locus YDR159W, strain sac3, stronger effect = lower value",0.471 (active)
same,normalized growth,"locus YDR162C, strain NBP2, stronger effect = lower value",0.356 (active)
same,normalized growth,"locus YDR195W, strain ref2",0.54 (active)
same,normalized growth,"locus YDR297W, strain sur2, stronger effect = lower value",0.384 (active)
same,normalized growth,"locus YDR318W, strain mcm21, stronger effect = lower value",0.258 (active)
same,normalized growth,"locus YDR334W, strain swr1, stronger effect = lower value",0.276 (active)
same,normalized growth,"locus YDR335W, strain msn5, stronger effect = lower value",0.492 (active)
same,normalized growth,"locus YDR388W, stronger effect = lower value",0.316 (active)
same,normalized growth,"locus YDR392W, strain spt3, stronger effect = lower value",0.133 (active)
same,normalized growth,"locus YDR502C, strain sam2, stronger effect = lower value",0.415 (active)
same,normalized growth,"locus YEL003W, strain gim4, stronger effect = lower value",0.237 (active)
same,normalized growth,"locus YEL037C, strain rad23, stronger effect = lower value",0.407 (active)
same,normalized growth,"locus YEL061C, strain CIN8 (second series), stronger effect = lower value",0.295 (active)
same,normalized growth,"locus YEL061C, strain CIN8, stronger effect = lower value",0.302 (active)
same,normalized growth,"locus YER015W, strain faa2, stronger effect = lower value",0.179 (active)
same,normalized growth,"locus YER016W, strain bim1, stronger effect = lower value",0.235 (active)
same,normalized growth,"locus YER110C, stronger effect = lower value",0.275 (active)
same,normalized growth,"locus YER111C, strain swi4, stronger effect = lower value",0.5 (active)
same,normalized growth,"locus YER155C, strain BEM2 (second series), stronger effect = lower value",0.568 (active)
same,normalized growth,"locus YER155C, strain BEM2, stronger effect = lower value",0.345 (active)
same,normalized growth,"locus YER167W, strain BCK2, stronger effect = lower value",0.198 (active)
same,normalized growth,"locus YFR010W, strain ubp6, stronger effect = lower value",0.391 (active)
same,normalized growth,"locus YGL078C, strain dbp3, stronger effect = lower value",0.477 (active)
same,normalized growth,"locus YGL086W, strain mad1, stronger effect = lower value",0.279 (active)
same,normalized growth,"locus YGL167C, strain pmr1, stronger effect = lower value",0.781 (active)
same,normalized growth,"locus YGL173C, strain kem1, stronger effect = lower value",0.729 (active)
same,normalized growth,"locus YGL227W, strain vid30, stronger effect = lower value",0.254 (active)
same,normalized growth,"locus YGL240W, strain doc1, stronger effect = lower value",0.23 (active)
same,normalized growth,"locus YGL248W, strain PDE1, stronger effect = lower value",0.282 (active)
same,normalized growth,"locus YGL253W, strain hxk2, stronger effect = lower value",0.251 (active)
same,normalized growth,"locus YGR078C, strain PAC10, stronger effect = lower value",0.527 (active)
same,normalized growth,"locus YGR135W, strain pre9, stronger effect = lower value",0.653 (active)
same,normalized growth,"locus YGR229C, strain SMI1, stronger effect = lower value",0.286 (active)
same,normalized growth,"locus YGR252W, strain gcn5, stronger effect = lower value",0.665 (active)
same,normalized growth,"locus YHR013C, strain ard1, stronger effect = lower value",0.234 (active)
same,normalized growth,"locus YHR027C, strain rpn1, stronger effect = lower value",0.221 (active)
same,normalized growth,"locus YHR030C, strain SLT2, stronger effect = lower value",0.252 (active) and 0.332 (active)
same,normalized growth,"locus YHR079C, strain IRE1 (second series), stronger effect = lower value",0.359 (active)
same,normalized growth,"locus YHR079C, strain IRE1, stronger effect = lower value",0.3 (active)
same,normalized growth,"locus YHR094C, strain hxt1, stronger effect = lower value",0.388 (active)
same,normalized growth,"locus YHR129C, strain ARP1, stronger effect = lower value",0.331 (active)
same,normalized growth,"locus YHR142W, strain chs7, stronger effect = lower value",0.284 (active)
same,normalized growth,"locus YHR200W, strain rpn10, stronger effect = lower value",0.562 (active)
same,normalized growth,"locus YIL066C, strain RNR3, stronger effect = lower value",0.229 (active)
same,normalized growth,"locus YIL073C, strain SPO22, stronger effect = lower value",0.308 (active)
same,normalized growth,"locus YIL125W, strain kgd1, stronger effect = lower value",0.411 (active)
same,normalized growth,"locus YIR030C, strain dcg1, stronger effect = lower value",0.381 (active)
same,normalized growth,"locus YJL092W, strain hpr5, stronger effect = lower value",0.346 (active)
same,normalized growth,"locus YJL095W, strain BCK1 (second series), stronger effect = lower value",0.267 (active)
same,normalized growth,"locus YJL095W, strain BCK1, stronger effect = lower value",0.298 (active) and 0.302 (active)
same,normalized growth,"locus YJL115W, strain asf1, stronger effect = lower value",0.443 (active)
same,normalized growth,"locus YJL129C, strain trk1, stronger effect = lower value",0.538 (active)
same,normalized growth,"locus YJL134W, strain LCB3, stronger effect = lower value",0.589 (active)
same,normalized growth,"locus YJL154C, strain vps35, stronger effect = lower value",0.42 (active)
same,normalized growth,"locus YJL164C, strain tpk1, stronger effect = lower value",0.248 (active)
same,normalized growth,"locus YJL166W, strain qcr8, stronger effect = lower value",0.167 (active)
same,normalized growth,"locus YJL168C, strain set2, stronger effect = lower value",0.422 (active)
same,normalized growth,"locus YJL187C, strain SWE1 (second series), stronger effect = lower value",0.392 (active)
same,normalized growth,"locus YJL187C, strain SWE1, stronger effect = lower value",0.299 (active)
same,normalized growth,"locus YJR043C, strain POL32, stronger effect = lower value",0.369 (active)
same,normalized growth,"locus YJR066W, strain TOR1, stronger effect = lower value",0.319 (active)
